Five compounds from the supplement of paper PMC10412459 can be followed below.

This assay deals with K562 SF3B1 K700E vs K562 SF3B1 WT. The experiment in a line: surviving fraction ratio K562 SF3B1 K700E / K562 SF3B1 WT (each relative to DMSO); higher = less selective killing of SF3B1 K700E cells. To be noted: 5 days. On the procedure: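 Drug-sensitivity screen of an in-house 80-compound library in isogenic K562 SF3B1 K700E versus SF3B1 WT cells. 250 cells/well in 384-well plates were exposed 24 h after seeding to 0.5-1000 nM compound for 5 days, and viability was read by CellTiter-Glo. Surviving fraction is relative to DMSO, and the value is the ratio of surviving fraction in K700E to WT cells; the paper calls ratio <0.6 with P<0.01 selective.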

Each structure is given as a SMILES string.

As for `CC/C(=C(\c1ccc(O)cc1)c1ccc(OCCN(C)C)cc1)c1ccccc1` [4-OH-tamoxifen], the “surviving fraction ratio K562 SF3B1 K700E / K562 SF3B1 WT” value by setting is: (0.5nM) 0.874; (1nM) 0.875; (5nM) 0.857; (10nM) 0.778; (50nM) 1; (100nM) 0.923. For the same compound, the “surviving fraction ratio K562 SF3B1 K700E / K562 SF3B1 WT” value came out at 0.884 (500nM) and 0.993 (1000nM).

As to `CC(=O)O[C@H]1C(=O)[C@@]2(C)[C@H]([C@H](OC(=O)c3ccccc3)[C@]3(O)C[C@H](OC(=O)[C@H](O)[C@@H](NC(=O)c4ccccc4)c4ccccc4)C(C)=C1C3(C)C)[C@]1(OC(C)=O)CO[C@@H]1C[C@@H]2O` [paclitaxel], the “surviving fraction ratio K562 SF3B1 K700E / K562 SF3B1 WT” value stood at 0.866 (0.5nM); 0.99 (1nM); 0.864 (5nM); 1.42 (10nM); 2.44 (50nM); 2.46 (100nM). Further, the “surviving fraction ratio K562 SF3B1 K700E / K562 SF3B1 WT” value by setting is: (500nM) 3; (1000nM) 2.44.

Turning to `CC(=O)NCC(=O)N1[C@@H]2CC[C@H]1c1ccc(Nc3ncc(C(F)(F)F)c(NC4CCC4)n3)cc12`, the “surviving fraction ratio K562 SF3B1 K700E / K562 SF3B1 WT” value was found to be 0.948 (0.5nM); 1.01 (1nM); 0.872 (5nM); 0.883 (10nM); 0.549 (50nM); 1.05 (100nM). Also, the “surviving fraction ratio K562 SF3B1 K700E / K562 SF3B1 WT” value (500nM) came to 1.18 and the “surviving fraction ratio K562 SF3B1 K700E / K562 SF3B1 WT” value (1000nM) was determined as 1.64.

For the compound `Cn1cc(C2=Nc3cc(NC(=O)C(N)C4CCCCC4)cc4c3C2=CNNC4=O)cn1` (stereo not given), the “surviving fraction ratio K562 SF3B1 K700E / K562 SF3B1 WT” value reads like this: (0.5nM) 0.884; (1nM) 0.979; (5nM) 0.826; (10nM) 0.834; (50nM) 0.992; (100nM) 0.621. In addition, the “surviving fraction ratio K562 SF3B1 K700E / K562 SF3B1 WT” value was determined as 0.815 (500nM) and 1.88 (1000nM).

As to `O=C(NOCC1CC1)c1ccc(F)c(F)c1Nc1ccc(I)cc1Cl`, the “surviving fraction ratio K562 SF3B1 K700E / K562 SF3B1 WT” value was determined as 1.29 (0.5nM); 0.978 (1nM); 1.08 (5nM); 0.818 (10nM); 1.3 (50nM); 0.822 (100nM). The “surviving fraction ratio K562 SF3B1 K700E / K562 SF3B1 WT” value (500nM) is 0.921 and the “surviving fraction ratio K562 SF3B1 K700E / K562 SF3B1 WT” value (1000nM) was found to be 0.944.
